Reference: the supplement of paper PMC6555819

Legend:
Assay in all cases: PBM binding z-score (relative to random genomic background probes); higher = stronger binding; sequences stand for … in GC…GCGATTGACAGCGTAGAATGAAGG
[1] = test system: FXR:RXRa (NR concentration 270 nM, RXRa partner concentration 90 nM)
Procedure, shortened: (§1)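 Random background probes are the reference for binding z-scores. These scores derive from regression-normalized fluorescence on custom Agilent 4×180K protein-binding microarrays incubated 1 h with ligand-free nuclear receptor dimers. Binding was detected with antibodies against each partner (one per run).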

[2] = test system: LXRa:RXRa (NR concentration 270 nM, RXRa partner concentration 90 nM)
Procedure, shortened: as §1

[3] = test system: LXRa homodimer (NR concentration 270 nM)
Procedure, shortened: as §1

[4] = test system: LXRb:RXRa (NR concentration 270 nM, RXRa partner concentration 90 nM)
Procedure, shortened: as §1

[5] = test system: LXRb homodimer (NR concentration 270 nM)
Procedure, shortened: as §1

[6] = test system: PPARa:RXRa (NR concentration 270 nM, RXRa partner concentration 90 nM)
Procedure, shortened: as §1

[7] = test system: PPARg:RXRa (NR concentration 180 nM, RXRa partner concentration 90 nM)
Procedure, shortened: as §1

[8] = test system: PPARg:RXRa 270nM:90nM, anti-RXR (NR concentration 270 nM, RXRa partner concentration 90 nM)
Procedure, shortened: as §1

[9] = test system: PPARg:RXRa 30nM:10nM, anti-RXR (NR concentration 30 nM, RXRa partner concentration 10 nM)
Procedure, shortened: as §1

[10] = test system: PPARg:RXRa 90nM:30nM, anti-RXR (NR concentration 90 nM, RXRa partner concentration 30 nM)
Procedure, shortened: as §1

Row | Sequence | PBM binding z-score [1] | PBM binding z-score [2] | PBM binding z-score [3] | PBM binding z-score [4] | PBM binding z-score [5] | PBM binding z-score [6] | PBM binding z-score [7] | PBM binding z-score [8] | PBM binding z-score [9] | PBM binding z-score [10]
1 | CAGCCTTGGTCAGGGCCAGTATAGGAGGAACGTT | -0.896 | -0.936 | -0.824 | -0.976 | -1.46 | -0.531 | -0.0449 | -0.51 | -0.686 | -0.517
2 | TCTTGTAGATCAAAGGTTAAGAATGCCGAAGCCT | 2.11 | 2.06 | 0.248 | 1.94 | 0.134 | 4.68 | 7.84 | 7.95 | 8.02 | 8.37
3 | GCTAACGGGTCAAAGGTTATAGCATGAATAGAAT | 7.39 | 5.26 | 0.513 | 5.21 | 0.0725 | 6.84 | 10.4 | 8.58 | 9.26 | 9.13
4 | CCTGCTAGGTCAATGCTCAGCTAAAGCAGCTCGC | 2.82 | 1.9 | -0.307 | 1.16 | -0.142 | 2.54 | 1.2 | 1.88 | -0.451 | 0.833
5 | GCTCGGAGGACAAGGTTAGAGCTTTGTCCGTAGA | -0.181 | -0.186 | -1.07 | -0.329 | -0.89 | 0.169 | -0.843 | 0.0367 | -1.07 | -0.395
6 | CCTAGCAGGCCAATCTGGGCCACTCAAGGCTTGA | -0.284 | -0.644 | -0.799 | -1.18 | -1.02 | 0.492 | -0.0153 | -0.364 | -1.32 | -1.08
7 | CGTCCAAGGTCAGCAGGTCTGTGAAAGCGACGTG | 5.03 | 3.02 | -0.272 | 2.06 | -0.284 | 4.16 | 2.65 | 3.06 | 0.0215 | 1.57
8 | TCTTGTAGATCAACACGAGGTTAAGAAAGATCGA | 0.233 | 1.58 | 0.248 | 1.01 | -0.293 | 1.55 | 0.0854 | 1.33 | 2.58 | 1.94
9 | CGTCCAAGGTCATGGTCAGTGAAAGAGACTCGAA | 6.75 | 5.27 | 0.622 | 4.03 | 0.455 | 5.74 | 5.32 | 5.75 | 2 | 4.28
10 | CGTCCAAGGGCAAGGTCAGTGAAAGAGACTCGAA | 1.95 | 1.58 | -0.119 | 1.22 | -0.836 | 2.75 | 0.977 | 1.31 | -0.324 | 0.436
11 | TCTAGTTGGTCACGGAGGTCACATACGACGGGTA | 3.08 | 3.35 | 2.47 | 3.46 | 0.637 | 3.93 | 3.1 | 3.94 | 3.8 | 3.63
12 | CCTACTGGGCAATCAGGTCATTGATATCAACGTT | 0.891 | 1 | 0.766 | 1.27 | -0.496 | 2.26 | 1.34 | 2.44 | 0.371 | 1.25
13 | CAAACTCGGTCACGAAAGGTCAAAGTCGAATGAC | 6.39 | 7.32 | 7.74 | 6.5 | 2.6 | 5.95 | 6.08 | 5.84 | 2.68 | 5.51
14 | ATCGAAAGGTCGTGAGGTGAGTAAACAGAAAGGC | 5.42 | 3.82 | 0.314 | 3.14 | 0.648 | 5.03 | 3.9 | 4.4 | 1.22 | 2.97
15 | ATCTCTAGGTAACCAAATTCAGTGAATGCCGAAC | 0.306 | 0.196 | 0.385 | 0.283 | 0.743 | 0.476 | 0.6 | 0.634 | 0.182 | 0.59
16 | TTACCAAGGTGAAAGGTCCTTGATGCACGCCTTG | 1.03 | 1.02 | -0.388 | 1.06 | -1.03 | 3.88 | 5.66 | 6.39 | 4.88 | 6.09
17 | TAGCCTAGGTCATTGGGCCAGTGTAGTACGCATC | 4.3 | 3.42 | 0.864 | 2.46 | 0.102 | 3.86 | 3.6 | 3.76 | 0.587 | 2.41
18 | CCTACTGGGCCATGCAGAGGTCATTGATCATATG | 2.63 | 3.58 | 4.68 | 3.51 | -0.363 | 3.84 | 2.51 | 3.33 | 1.11 | 2.41
19 | TCTTGTAGATCAATCAGGTTAAGAAAGCCTGAGT | 0.77 | 0.362 | 0.00408 | 0.532 | 0.279 | 0.703 | -0.495 | 1.31 | 2.82 | 2.3
20 | CCTACTGGGCCATCAGGTCATTCATATCAACGTT | 1.41 | 1.28 | 1.89 | 1.61 | -0.0742 | 2.72 | 2.7 | 3.47 | 1.16 | 2.86
21 | GCTTACGGGTCAAGGGTTATAGCATGAATAGAAT | 7 | 4.33 | -0.0628 | 4.68 | 0.59 | 6.34 | 9.43 | 7.41 | 6.16 | 8.05
22 | TCATATAGGTAAAAGGTTAAAGTCGGTGTGGTAA | 3.06 | 3.43 | 1.29 | 3.39 | 0.553 | 5.77 | 10.2 | 8.8 | 9.29 | 9.7
23 | CGTCCAAGGTCAGCAGTTCAGTGAAAGCGACGTG | 5.17 | 3.5 | 0.594 | 2.73 | -0.167 | 4.42 | 2.78 | 3.37 | 0.482 | 1.82
24 | CTACCAAGGTGAACAAGGTGGTTGATTACTATTC | 0.298 | 0.0424 | -0.231 | 0.391 | -0.589 | 1.21 | 0.492 | 0.416 | -0.231 | 0.026
